SMN2 splice enh = SMN2 splice variant enhancement; HEK293 SMN2-luciferase splicing reporter, luminescence, 30-36 h; 210,000 tested, 2.8% active; Potency, µM (titrated, usually from 46.1 µM), usual class: activators; note: nearly all actives have a fitted effect of over 55% in size
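HEK293 cells carry an SMN2 […]–luciferase reporter in which exon 7 inclusion puts luciferase in frame. Cells were plated 10-12 h before compound addition, then incubated 30-36 h at 37C. ONE-Glo luminescence was read; sodium butyrate at 4.5 mM final served as control.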
ELG1 DNA repair = ELG1-dependent DNA repair inhibition; HEK293T ELG1-luciferase reporter, luminescence, 16 h; DNA damage induced by 5-fluorouridine; Potency, µM (titrated, usually from 46.1 µM), most hits filed as inhibitors; 330,000 tested, 2.3% active; AID 504467; note: nearly all actives have a fitted effect of over 55% in size
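Reporter activity after DNA damage by 5-fluorouridine is monitored. Compound-treated cells incubate 16 hr at 37 °C, then ONE-Glo is added for 30 min before luminescence reading.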
Rab9 prom act = activators of Rab9 promoter; Potency, µM (titrated, usually from 9.22 µM), usual class: activators; Huh7 Rab9 promoter-luciferase reporter, luminescence, 24 h; 320,000 tested, 2.8% active; note: nearly all actives have a fitted effect of over 60% in size
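Huh7 cells stably carrying Rab9 promoter–luciferase reporter, plated 1500 cells/well, compound added after 2 h and incubated 24 h at 37 °C; luciferase luminescence then read after 10 min with detection reagent.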
NPC1 promoter act = activators of NPC1 promoter. Huh7 NPC1 promoter luciferase reporter, 24 h. Potency, µM (series often up to 9.22 µM), usual class: activators. 320,000 tested, 2.4% active. AID 485313; note: nearly all actives have a fitted effect of over 60% in size
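Quantitative HTS used a cell-based reporter: Huh7 cells stably bearing the NPC1 promoter upstream of luciferase were treated with compounds for 24 h, and promoter activation was read as luminescence.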
ELG1 genotox = inducers of genotoxicity in HEK293T ELG1-luciferase cells | Potency, µM (highest dose often 46 µM), most hits filed as activators | HEK293T ELG1-luciferase reporter, luminescence, 16 h | AID 504466 | 330,000 tested, 1.3% active; note: nearly all actives have a fitted effect of over 60% in size
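Quantitative HTS format in 1536-well plates. HEK293T ELG1-luciferase reporter cells receive test compound and are incubated 16 hr at 37 °C, 5% CO2; ONE-Glo added, 30 min room temperature, then luminescence read.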
FLuc modulator = counter-screen for miR-21 project: firefly luciferase inhibitors or activators. P08659. purified FLuc, Km substrates, luminescence inhibition. Potency, µM (titrated, usually from 57.5 µM), actives largely listed as inhibitors. 360,000 tested, 6.9% active; note: nearly all actives have a fitted effect of over 55% in size
Target sequence (P08659 whole entry, looked up): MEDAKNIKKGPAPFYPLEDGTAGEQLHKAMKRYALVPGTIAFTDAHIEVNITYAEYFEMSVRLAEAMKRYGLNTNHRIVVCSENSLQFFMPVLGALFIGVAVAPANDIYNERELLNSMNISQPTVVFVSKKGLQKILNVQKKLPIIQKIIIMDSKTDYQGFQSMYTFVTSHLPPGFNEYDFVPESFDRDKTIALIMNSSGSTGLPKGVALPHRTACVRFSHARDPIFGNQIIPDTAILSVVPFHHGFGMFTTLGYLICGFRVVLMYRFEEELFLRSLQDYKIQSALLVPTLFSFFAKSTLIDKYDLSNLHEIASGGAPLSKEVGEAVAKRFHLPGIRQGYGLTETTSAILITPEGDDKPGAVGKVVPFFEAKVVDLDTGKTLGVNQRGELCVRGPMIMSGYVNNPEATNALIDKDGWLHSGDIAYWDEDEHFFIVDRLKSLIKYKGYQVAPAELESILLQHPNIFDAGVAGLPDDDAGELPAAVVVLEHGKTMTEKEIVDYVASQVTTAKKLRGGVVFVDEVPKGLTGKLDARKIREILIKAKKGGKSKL
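Purified P. pyralis luciferase, 10 nM final, with Km-level 10 uM D-luciferin and 10 uM ATP in 50 mM Tris acetate pH 7.5, 10 mM Mg acetate, 0.01% Tween-20, 0.05% BSA; 6-point qHTS titration about 60 µM downward; luminescence read.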
A number is an active result; 0 = inactive; ? = inconclusive; - = not tested or not shown; [ ] = dose if it differs, or a comment. Hits are enriched below; roughly 9.4% of the tested compounds scored in any of these assays. Calls come from the whole dose curve; as a rule, active = well fitted curve in the direction sought with a large enough effect; inconclusive = small, poorly fitted or top-dose-only effect, or another doubt; inactive = no such curve, though single readings can be large; an effect the other way counts as inactive or inconclusive.

SMILES	SMN2 splice enh	ELG1 DNA repair	Rab9 prom act	NPC1 promoter act	ELG1 genotox	FLuc modulator
CCOC(=O)c1c(C)c(-c2ccccc2)n(CC(=O)Nc2cc(C)ccc2OC)c1C	0	-	-	-	-	0
CCOc1cc(/C=N/Nc2nc(Nc3ccccc3)nc(N3CCCCC3)n2)ccc1OCC(=O)O	0	0	0	0	0	1.07µM
Cn1ccnc1SCC(=O)Nc1ccccc1	0	0	0	0	0	0
Clc1cccc(-n2ncc3c(NC4CCCCC4)ncnc32)c1	-	-	-	-	-	4.8µM
O=C(O)c1cccc(NC(=O)c2cccc(S(=O)(=O)N3CCc4ccccc43)c2)c1	-	?	0	0	0	21µM
CC(=O)Nc1nc(-c2ccc3c(c2)CCN3C(=O)C2CC2)c(C)s1	-	?	0	0	0	?
CCOC(=O)N1CCc2c(sc3c2c(=O)n(CCc2ccccc2)c(=O)n3Cc2cc(C)ccc2C)C1	0	-	-	-	-	0
O=C(c1ccc(-c2ccccc2)cc1)c1ccccc1C(=O)N1CCOCC1	-	0	0	0	0	?
CCCCS(=O)(=O)c1oc(-c2ccc(F)cc2)nc1S(=O)(=O)c1ccccc1	0	-	-	-	-	0
COc1ccc(C(=O)C2CCCN(C(=O)COc3ccc(C(C)=O)cc3)C2)cc1F (centres undefined)	0	15µM	0	0	0	0
CCSc1nnnn1-c1ccccc1	0	0	0	0	0	0
O=C(O)CCCn1c(O)c(C=C2N=c3ccccc3=N2)sc1=S	-	?	0	0	0	6µM
COc1ccc(C(=O)/C=C/Nc2ccc(S(=O)(=O)Nc3onc(C)c3C)cc2)cc1	0	?	0	0	0	7.6µM
CN(C)c1ccc(N=Cc2nc(-c3ccccc3)oc2OC(=O)c2ccccc2)cc1	11µM	?	?	?	?	?
COc1ccc(/C=C2\SC(=Nc3ccccc3OC)NC2=O)cc1	-	0	0	0	0	5.4µM
CCc1ccc(C(=O)COC(=O)c2ccc(Cl)nc2)cc1	0	?	?	0	0	9.5µM
NNc1nc(Nc2ccccc2)nc(Nc2ccccc2)n1	0	16.4µM	0	0	0	?
CCOc1ccc2nc(N3CCCC(C(=O)Nc4c(C)cccc4C)C3)sc2c1 (centres undefined)	0	-	-	-	-	?
Cc1cc(=O)[nH]c2nnc(SCc3cccc(C(F)(F)F)c3)n12	-	-	-	-	-	0
COc1cccc(C(=O)Nc2nnc(SCC(=O)NC3CC3)s2)c1	-	?	?	?	?	5.4µM
Cc1c(C(=O)O)oc2ccc(S(=O)(=O)N3CC(C)CC(C)C3)cc12 (centres undefined)	0	0	0	0	0	0
CNc1ccccc(-c2ccc3ccccc3n2)c1=O	11µM	?	3.5µM	?	?	9.5µM
O=C(Cn1cc(SCc2cccc(Cl)c2)c2ccccc21)N1CCOCC1	-	?	?	0	0	19µM
CC(/C=N/N1CCN(c2ccccc2)CC1)=C\c1ccccc1	0	?	0	?	0	0
COC(=O)CSc1nc(-c2cccs2)ccc1C#N	14µM	?	2.2µM	1.8µM	8.2µM	?
SMILES	SMN2 splice enh	ELG1 DNA repair	Rab9 prom act	NPC1 promoter act	ELG1 genotox	FLuc modulator
COc1cccc(CCNC(=O)c2cnc3sc(N4CCOCC4)nn3c2=O)c1	0	-	-	-	-	0
O=c1c2sc3ccccc3c2n(Cc2cccc(C(F)(F)F)c2)c(=O)n1Cc1ccc(F)cc1	0	-	-	-	-	0
CCc1ccccc1NC(=O)c1nc2nc(C)cc(C(F)F)n2n1	0	-	-	-	-	0
O=C(/C=C\N1CCOCC1)c1ccc(Br)cc1	-	?	?	?	?	15µM
Cc1cccc(OC(=O)c2cc(-c3ccc4c(c3)OCCO4)on2)c1	-	-	-	-	-	4.8µM
COc1ccc(C(=O)Nc2nc(-c3cccs3)c(NC(C)=O)s2)cc1	0	?	0	0	0	0
CC1(C)CC(=O)C(C(C2=C(O)CC(C)(C)CC2=O)c2ccc(O)c([N+](=O)[O-])c2)=C(O)C1	0	0	0	0	0	23.9µM
O=C(/C=C/c1ccccc1Cl)NCc1ccco1	0	?	0	?	0	24µM
Cc1nc2cc(-c3ccccc3)nn2c(C)c1CCC(=O)NCc1cccc(Cl)c1	0	-	-	-	-	0
O=[N+]([O-])c1cc(-c2n[nH]c(-c3ccccc3)n2)cc([N+](=O)[O-])c1	0	?	0	0	0	0
CC[n+]1c(/C=C/Nc2ccccc2)sc2ccccc21	0	0	0	0	0	0
O=[N+]([O-])c1ccc(CN2CCCCCC2)cc1	-	0	0	0	0	0
COc1cccc(NC(=O)C2CCN(S(=O)(=O)c3c(C)noc3/C=C/c3cccs3)CC2)c1	0	-	-	-	-	0
CCN1CCN(c2ccc(NC(=O)c3ccc(Br)o3)cc2)CC1	-	?	?	?	16.4µM	16.9µM
COc1cc(NC(=O)c2noc3c2CC(C(C)(C)C)CC3)cc(OC)c1OC (centres undefined)	0	-	-	-	-	0
CCN(CC)C(=O)COc1ccc2oc(-c3ccco3)cc(=O)c2c1	-	?	0	0	0	15.1µM
CCc1nnc(NC(=O)c2ccc(-c3ccccc3Cl)o2)s1	0	?	?	0	21µM	?
CN(C)CN1CSC(=S)N(CN(C)C)C1	0[9.22 µM]	-	-	-	-	-
O[C@@H](C1=C/C(=C\c2ccncc2)c2ccccc21)c1ccncc1	0[9.22 µM]	-	-	-	-	-
Cn1c(=O)c2sccc2n2c(CCCC(=O)Nc3ccc(Oc4ccc(Cl)cc4)cc3)nnc12	-	-	-	-	-	0
O=C(/C=C/Nc1ccc(F)cc1Br)c1ccccc1	0	?	0.11µM	0.5µM	0.16µM	0.085µM
CC1CC(C)CN(C(=O)C(Cc2ccccc2)NC(=O)c2ccccc2)C1 (centres undefined)	-	0	0	0	0	0
O=C(NCc1cccc(Br)c1)c1ccc(-n2cnc3cccnc32)cc1	-	-	-	-	-	0
CN(C)C(=O)CSc1nnc(C23CC4CC(CC(C4)C2)C3)o1	?	?	3.2µM	?	9.2µM	?
O=C(CN1CC(c2ccccc2)CC1=O)OCc1ccccc1F (centres undefined)	?	?	0	0	0	12µM
SMILES	SMN2 splice enh	ELG1 DNA repair	Rab9 prom act	NPC1 promoter act	ELG1 genotox	FLuc modulator
COc1ccc(/C=N/N2C(=O)CSC2=S)cc1	0	-	-	-	-	?
COc1cccc(-c2nc(CCl)cs2)c1OC	0	?	0	0	0	17µM
COc1cccc(NC(=O)CSc2ccccn2)c1	?	?	?	?	?	15µM
COc1ccc(N2CCN(c3ncnc4scc(-c5ccc(C)cc5)c34)CC2)cc1	-	?	0	0	0	0
CC1CN(C(=O)c2cc([N+](=O)[O-])cc([N+](=O)[O-])c2)CC(C)O1 (centres undefined)	-	?	3.2µM	?	?	15µM
COc1ccc(OCc2cc(C(=O)N(C)C3CCOCC3)no2)c2ccccc12	-	?	?	?	0	15µM
CCCS(=O)(=O)Nc1cc2c(cc1NCc1ccccc1)n(C)c(=O)n2C	5.62µM	-	-	-	-	?
CCCC(C(=O)Nc1ccc(S(=O)(=O)Nc2nccs2)cc1)c1ccccc1 (centres undefined)	-	0	0	0	0	0
